Drawing on PubChem BioAssay (NCATS), this text covers Potency and outcome for ten molecules.

A short description of experiment [1]: qHTS of pediatric cancer cell lines to identify multiple opportunities for drug repurposing: Confirmatory screen for control Hh wild type fibroblast cells (AID 1347121). Note: nearly all actives have a fitted effect of over 70% in size. Summed up:
(§1)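 Cells (500-1,000/well) rested 5 h, then received compounds for 48 h; metabolically active cells were measured by CellTiter-Glo luminescence. Final concentrations spanned up to 46 µM (MIPE, 11-point) or 0.59 nM-46 µM (NPC, 8-point) in primary screens, 11-point in follow-ups.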

Experiment [2] is described as follows: qHTS of pediatric cancer cell lines to identify multiple opportunities for drug repurposing: Confirmatory screen for Rh41 cells (AID 1347123).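 Note: 48 h compound exposure; nearly all actives have a fitted effect of over 60% in size.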 Note: potency is the fitted concentration of half-maximal effect. In short, it runs like this:
as §1
Background: In qHTS, concentration-response curves come from the screen itself.

A short description of experiment [3]: qHTS of pediatric cancer cell lines to identify multiple opportunities for drug repurposing: Confirmatory screen for RD cells (AID 1347124).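 Note: cells exposed to compound for 48 h before viability readout; nearly all actives have a fitted effect of over 65% in size.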 Note: potency is the fitted concentration of half-maximal effect. In short, it runs like this: as §1
Experiment [4] is described as follows: qHTS of pediatric cancer cell lines to identify multiple opportunities for drug repurposing: Confirmatory screen for Rh18 cells (AID 1347125). Note: nearly all actives have a fitted effect of over 55% in size. Summed up:
as §1

Experiment [5] in a line: qHTS of pediatric cancer cell lines to identify multiple opportunities for drug repurposing: Confirmatory screen for Rh30 cells (AID 1347126). Note: nearly all actives have a fitted effect of over 55% in size. Summed up: as §1
Experiment [6] in a line: qHTS of pediatric cancer cell lines to identify multiple opportunities for drug repurposing: Confirmatory screen for OHS-50 cells (AID 1347128).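 Note: compound exposure lasted 48 h at 37 degrees C; nearly all actives have a fitted effect of over 55% in size.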 Note: potency is the fitted concentration of half-maximal effect. Summed up:
as §1

Experiment [7] can be described thus: qHTS of pediatric cancer cell lines to identify multiple opportunities for drug repurposing: Confirmatory screen for SK-N-SH cells (AID 1347129).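 Note: cells exposed to compound for 48 h before viability read; nearly all actives have a fitted effect of over 60% in size.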 Summed up:
as §1

For experiment [8], the target named is N-terminal Xaa-Pro-Lys N-methyltransferase 1 (Homo sapiens) (UniProt Q9BV86). As to the kind of experiment: qHTS Assay for Inhibitors of N-terminal methyltransferase 1 (NTMT1): LOPAC validation of the NTMT1 SAHH-coupled ThioGlo3 Assay (AID 1347143).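 Note: SAH from peptide methylation measured as thiol fluorescence via SAHH coupling and ThioGlo3; nearly all actives have a fitted effect of over 70% in size.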 Note: potency is the fitted concentration of half-maximal effect. Summed up:
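Inhibition of NTMT1 methylation of peptide SPKRIA is followed by converting SAH with SAHH and labelling the released thiol with ThioGlo3. Plates are read at 340/450nm before and 30 min after reagent addition, both at room temperature.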

Experiment [9] deals with Zika virus NS2B-NS3 protease (unlinked). As to the kind of experiment: Optimization of GU AMC qHTS for Zika virus inhibitors: Unlinked NS2B-NS3 protease assay (AID 1347151). Note: nearly all actives have a fitted effect of over 80% in size. Note: potency is the fitted concentration of half-maximal effect. In short, it runs like this: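 Fluorescence read-out (340 nm ex / 450 nm em) of AMC peptide cleavage, taken immediately and after 15 min at room temperature (~20% conversion). Enzyme was the unlinked NS2B–NS3 complex at 25 nM in Tris pH 8.0 buffer.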

The test system of experiment [10] is Zika virus NS2B-NS3 protease. As to the kind of experiment: Primary screen GU AMC qHTS for Zika virus inhibitors (AID 1347154). Note: nearly all actives have a fitted effect of over 70% in size. Summed up: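 Fluorogenic AMC-substrate cleavage by noncovalent NS2B-NS3 protease complex (25 nM, pH 8.0 Tris buffer with Tween 20) followed for 15 minutes at room temperature (~20% conversion). Percent inhibition from ex340/em450 signal change, fitted by 4-parameter Hill equation.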

Experiment [11] can be described thus: qHTS of pediatric cancer cell lines to identify multiple opportunities for drug repurposing: Confirmatory screen for U-2 OS cells (AID 1347122). Note: nearly all actives have a fitted effect of over 65% in size. Note: potency is the fitted concentration of half-maximal effect. Summed up:
as §1

The target in another experiment is Furin (Homo sapiens) (UniProt P09958). As to the kind of experiment: Furin counterscreen qHTS for Zika virus inhibitors (AID 1347149). Note: nearly all actives have a fitted effect of over 70% in size. Note: potency is the fitted concentration of half-maximal effect. In short, it runs like this:
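Fluorogenic cleavage of BOC-RVRR-AMC (2 microM final, Km ~15 µM) was monitored (ex 340, em 450 nm) at 37C after 15 min RT preincubation of 5 nM furin with compounds in HEPES pH 7.0 buffer with CaCl2 and Triton X-100. Percent inhibition was fitted to a 4-parameter Hill curve.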

Experiment [12] is described as follows: ZIKV-mCherry secondary qHTS for Zika virus inhibitors (AID 1347158). Note: top concentration of the series differs between compounds. In short, it runs like this: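 After overnight seeding at 37 °C, Vero cells receive compound and then ZIKV-mCherry (MOI 1). Following 48-72 h infection, cells are fixed, counterstained with Hoechst, and imaged; percent infected cells is derived from an mCherry intensity cut-off of 450 RFU.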

The nature of experiment [13]: Confirmatory screen NINDS Rhodamine qHTS for Zika virus inhibitors (AID 1347161). Note: nearly all actives have a fitted effect of over 60% in size. Note: potency is the fitted concentration of half-maximal effect. Summed up:
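Aprotinin served as in-plate control. Conditions: 25 nM linked NS2B-NS3, pH 8.0 Tris buffer, titrated compounds, 15 min preincubation and 15 min reaction with 1.5 microM Rhod110 substrate at room temperature.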

Experiment [14] relates to Zika virus NS2B-NS3 protease (unlinked complex). As to the kind of experiment: Confirmatory screen GU AMC qHTS for Zika virus inhibitors (AID 1347153). Note: nearly all actives have a fitted effect of over 70% in size. Summed up: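 Fluorescence change (ex 340/em 450 nm) over 15 min, ~20% substrate conversion, normalized to no-inhibitor and no-enzyme controls, then Hill-fitted. Unlinked protease at 25 nM; AMC peptide 10 µM.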
In experiment [15] the test system is Zika virus NS2B-NS3 protease (linked construct). As to the kind of experiment: Confirmatory screen NINDS AMC qHTS for Zika virus inhibitors (AID 1347152). Summed up: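 Linked NS2B-NS3 1 nM, Tris pH 8.0/0.01% Tween 20; cpd 15 min RT dark; + Nle-KRR-AMC 10 µM (Km 18.3 µM); read 0 and 15 min, 340/450 nm; %inh vs controls, 4-param Hill.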
In experiment [16] the test system is Zika virus NS2B-NS3 protease (unlinked complex). As to the kind of experiment: Primary screen GU Rhodamine qHTS for Zika virus inhibitors: Unlinked NS2B-NS3 protease assay (AID 1347159). Note: nearly all actives have a fitted effect of over 60% in size. Summed up:
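A qHTS format was used, with compound concentrations ranging up to 114 microM. Each compound was preincubated with 25 nM NS2B-NS3 protease, and the substrate was then added at 1.5 microM. Curves were fitted with a 4-parameter Hill model.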

Experiment [17] deals with Zika virus NS2B-NS3 protease (linked construct). As to the kind of experiment: Primary screen NINDS Rhodamine qHTS for Zika virus inhibitors (AID 1347160). Note: nearly all actives have a fitted effect of over 55% in size. Conditions: outcome: dose series up to 57.1 µM unless noted. In short, it runs like this:
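Kinetic fluorescence (Ex 480 nm, Em 540 nm) over 15 min with 1.5 microM Rhodamine110 peptide and 25 nM linked protease.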

Inconclusive results are not listed. The source made the active and inactive calls. Calls come from the whole dose curve; as a rule, active = well fitted curve in the direction sought with a large enough effect; inconclusive = small, poorly fitted or top-dose-only effect, or another doubt; inactive = no such curve, though single readings can be large; an effect the other way counts as inactive or inconclusive.

Chain of N-terminal Xaa-Pro-Lys N-methyltransferase 1 (Homo sapiens) (Q9BV86 whole entry, looked up): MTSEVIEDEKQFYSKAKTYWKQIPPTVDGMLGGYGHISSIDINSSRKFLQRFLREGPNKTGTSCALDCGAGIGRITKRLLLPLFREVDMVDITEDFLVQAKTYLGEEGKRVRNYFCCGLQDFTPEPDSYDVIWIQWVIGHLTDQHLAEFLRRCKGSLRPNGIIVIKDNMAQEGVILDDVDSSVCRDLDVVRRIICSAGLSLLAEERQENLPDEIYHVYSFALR
Chain of Furin (Homo sapiens) (P09958 whole entry, looked up): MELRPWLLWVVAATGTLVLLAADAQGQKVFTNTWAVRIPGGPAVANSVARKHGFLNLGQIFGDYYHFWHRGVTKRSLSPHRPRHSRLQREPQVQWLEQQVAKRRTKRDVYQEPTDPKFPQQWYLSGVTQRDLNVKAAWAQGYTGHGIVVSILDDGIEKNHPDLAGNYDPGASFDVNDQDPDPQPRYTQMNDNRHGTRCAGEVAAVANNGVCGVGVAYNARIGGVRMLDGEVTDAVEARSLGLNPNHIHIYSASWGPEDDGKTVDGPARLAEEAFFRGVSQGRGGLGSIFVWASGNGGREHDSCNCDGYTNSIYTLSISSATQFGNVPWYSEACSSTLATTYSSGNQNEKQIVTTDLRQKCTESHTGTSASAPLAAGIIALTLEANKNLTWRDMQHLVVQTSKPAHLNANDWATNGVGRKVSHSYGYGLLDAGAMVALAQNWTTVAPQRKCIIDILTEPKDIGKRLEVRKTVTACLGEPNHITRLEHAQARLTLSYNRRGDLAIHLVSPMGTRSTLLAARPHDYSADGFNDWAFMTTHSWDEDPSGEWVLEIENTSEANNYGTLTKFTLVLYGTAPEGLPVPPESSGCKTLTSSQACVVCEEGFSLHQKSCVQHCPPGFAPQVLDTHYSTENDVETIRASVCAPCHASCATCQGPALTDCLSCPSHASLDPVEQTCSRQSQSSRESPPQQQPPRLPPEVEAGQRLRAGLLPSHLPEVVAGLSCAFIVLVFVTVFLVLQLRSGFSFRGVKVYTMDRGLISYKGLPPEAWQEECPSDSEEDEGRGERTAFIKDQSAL

Regarding `CC(C)Cc1ccc(C(C)C(=O)O)cc1` (configuration not stated), the Potency result in experiment [1], in [4], in experiment [5], in [6], in [7] and in experiment [8] was “inactive” in each case. The Potency result in experiment [9] and in [10] was “inactive” each time. Besides, the Potency in [2] was 4.65 µM (active); in experiment [3], 1.31 µM (active).
As to `CC#C[C@]1(O)CC[C@H]2[C@@H]3CCC4=CC(=O)CCC4=C3[C@@H](c3ccc(N(C)C)cc3)C[C@@]21C`, the Potency entry in [1], in experiment [3], in [9] and in experiment [10] was “inactive” throughout. Moreover, the Potency in experiment [2] was 23.3 µM (active); in [8], 11.2 µM (active).
For the molecule `CS(=O)(=O)Nc1ccc([N+](=O)[O-])cc1Oc1ccccc1`, the Potency entry in experiment [1], in [11], in experiment [4], in experiment [5], in experiment [6] and in experiment [9] was “inactive” each time. In addition, the Potency result in experiment [10] was “inactive”. For the same molecule, in experiment [2], the Potency is 18.5 µM (active).
Consider `O=c1c(O)c(-c2ccc(O)c(O)c2)oc2cc(O)cc(O)c12`, for which the Potency in experiment [8] was 35.5 µM (active); in [9], 2.12 µM (active); in [13], 50.1 µM (active). In addition, the Potency entry (with Furin (Homo sapiens); in [10]) was “inactive” each time. The result in [12] was inactive.
As to `Clc1ccc(C(c2ccccc2Cl)C(Cl)Cl)cc1` (configuration not stated), the Potency entry in experiment [1], in experiment [11], in [3], in experiment [4], in experiment [5] and in [6] was “inactive” in each case. The Potency entry in [7] and in experiment [10] was “inactive” in each case.
Take `COC(=O)Nc1nc2ccc(C(=O)c3cccs3)cc2[nH]1`: the Potency entry in [1], in experiment [4], in experiment [5], in [9] and in [10] was “inactive” throughout. Moreover, the Potency is 0.208 µM (active) in experiment [11], 0.233 µM (active) in [3] and 0.208 µM (active) in experiment [6].
Consider `CC(CCc1ccc(O)cc1)NCCc1ccc(O)c(O)c1` (configuration not stated), for which the Potency entry in experiment [1], in experiment [11], in [2], in experiment [3], in [4] and in experiment [5] was “inactive” each time. Also, the Potency result in [7], in [9] and in [10] was “inactive” each time.
In the case of `CN(C)CCCN1c2ccccc2CCc2ccc(Cl)cc21`, the Potency result in [1], in experiment [9] and in experiment [10] was “inactive” each time. In addition, the Potency in experiment [2] is 10.4 µM (active).
Take `CN(Cc1cnc2nc(N)nc(N)c2n1)c1ccc(C(=O)N[C@@H](CCC(=O)O)C(=O)O)cc1`: the Potency result in experiment [1], in experiment [4], in [5], in experiment [7] and in experiment [14] was “inactive” throughout. The Potency in experiment [3] is 0.0827 µM (active); in [6], 0.0131 µM (active); in experiment [8] it was 79.4 µM (active); with Furin (Homo sapiens) it was 19.1 µM (active); in [9] it was 21.2 µM (active).
As for `O=C1Cc2cc(CCN3CCN(c4nsc5ccccc45)CC3)c(Cl)cc2N1`, the Potency in experiment [8] was 44.7 µM (active); with Furin (Homo sapiens) it was 24.1 µM (active); in [9] it was 26.7 µM (active); in experiment [15], 34.1 µM (active). Also, the Potency entry in experiment [10], in experiment [16] and in experiment [13] was “inactive” in each case. Further, the outcome in [17] was inactive.
